Results on 14 molecules are retold here after PubChem BioAssay.

Molecules are shown by their SMILES. Calls of active or inactive are those of the source.

Assay [1] is described as follows: binders of probe aFSTL3 on microarray, primary screen, stem cell growth factor project, biochemical, small-molecule microarray, fluorescence 635/667 (AID 1064).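 Note: measures binding of the biotinylated anti-FSTL3 antibody to printed compounds.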 The note with it: higher = more signal.
Assay [2] in a line: binders from COS7 lysate, DM2A8 probe, primary screen, torsin A project, cell lysate, small-molecule microarray, fluorescence 635/667 (AID 1065). The note with it: higher = more signal, COS7 lysate expressing mutant human TOR1A.
Assay [3] can be described thus: binders of probe aFGF2 on microarray, primary screen, stem cell growth factor project, biochemical, small-molecule microarray, fluorescence 635/667 (AID 1067).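 Note: measures binding of biotinylated aFGF2 protein to printed compounds on slides; z-score merges feature fluorescence and signal-to-noise across triplicate slides.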 As to conditions: higher = more signal.
Assay [4] in a line: binders of probe aFGF10 on microarray, primary screen, stem cell growth factor project, biochemical, small-molecule microarray, fluorescence 635/667 (AID 1071).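 Note: score merges 667 nm spot intensity and signal to noise from triplicate slides.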 As to conditions: higher = more signal.
In assay [5] the target is Neurogenic locus notch homolog protein 2 (Homo sapiens) (UniProt Q04721). Description: Notch2 binders on small-molecule microarrays, primary screen, biochemical, small-molecule microarray, 635 nm fluorescence, stem cell growth factors (AID 1073). The note with it: Notch2 binding, higher = more signal.
Assay [6] deals with Pro-neuregulin-1, membrane-bound isoform (Homo sapiens) (UniProt Q02297). As to the kind of experiment: NRG1 binders on small-molecule microarrays, primary screen, psychiatric disease protein project, biochemical, small-molecule microarray, fluorescence 635/667 (AID 1075).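 Note: score combines 667 nm spot fluorescence with signal to noise.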 The note with it: NRG1 binding, 635 nm fluorescence, higher = more signal.
Assay [7] relates to Neuregulin-1 EGF-like domain. As to the kind of experiment: binders of neuregulin-1 EGF-like domain, primary screen, biochemical, small-molecule microarray, 635 nm fluorescence (AID 1081).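 Note: binding of the protein to compounds printed on small-molecule microarray slides.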 The note with it: small-molecule microarray binding, higher = more signal.
Assay [8] can be described thus: FRG1 promoter luciferase signal modulators, primary screen, FRG1 inhibition for FSHD, cell-based, C2C12 myotubes, firefly/Renilla luciferase, luminescence (AID 1084). As to conditions: higher = more signal, called active from +8 up or from −8 down.
A short description of assay [9]: binders of probe aFST on microarray, primary screen, stem cell growth factor project, biochemical, small-molecule microarray, fluorescence 635/667 (AID 1086).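 Note: score merges 667 nm fluorescence with signal-to-noise of each printed compound spot.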 As to conditions: higher = more signal.
A short description of assay [10]: binders of probe aHhip on microarray, primary screen, stem cell growth factor project, biochemical, small-molecule microarray, fluorescence 635/667 (AID 1087).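 Note: score merges spot fluorescence at 667nm with spot signal to noise ratio.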 The note with it: higher = more signal.

Neurogenic locus notch homolog protein 2 (Homo sapiens), sequence (Q04721 whole entry, looked up, canonical isoform): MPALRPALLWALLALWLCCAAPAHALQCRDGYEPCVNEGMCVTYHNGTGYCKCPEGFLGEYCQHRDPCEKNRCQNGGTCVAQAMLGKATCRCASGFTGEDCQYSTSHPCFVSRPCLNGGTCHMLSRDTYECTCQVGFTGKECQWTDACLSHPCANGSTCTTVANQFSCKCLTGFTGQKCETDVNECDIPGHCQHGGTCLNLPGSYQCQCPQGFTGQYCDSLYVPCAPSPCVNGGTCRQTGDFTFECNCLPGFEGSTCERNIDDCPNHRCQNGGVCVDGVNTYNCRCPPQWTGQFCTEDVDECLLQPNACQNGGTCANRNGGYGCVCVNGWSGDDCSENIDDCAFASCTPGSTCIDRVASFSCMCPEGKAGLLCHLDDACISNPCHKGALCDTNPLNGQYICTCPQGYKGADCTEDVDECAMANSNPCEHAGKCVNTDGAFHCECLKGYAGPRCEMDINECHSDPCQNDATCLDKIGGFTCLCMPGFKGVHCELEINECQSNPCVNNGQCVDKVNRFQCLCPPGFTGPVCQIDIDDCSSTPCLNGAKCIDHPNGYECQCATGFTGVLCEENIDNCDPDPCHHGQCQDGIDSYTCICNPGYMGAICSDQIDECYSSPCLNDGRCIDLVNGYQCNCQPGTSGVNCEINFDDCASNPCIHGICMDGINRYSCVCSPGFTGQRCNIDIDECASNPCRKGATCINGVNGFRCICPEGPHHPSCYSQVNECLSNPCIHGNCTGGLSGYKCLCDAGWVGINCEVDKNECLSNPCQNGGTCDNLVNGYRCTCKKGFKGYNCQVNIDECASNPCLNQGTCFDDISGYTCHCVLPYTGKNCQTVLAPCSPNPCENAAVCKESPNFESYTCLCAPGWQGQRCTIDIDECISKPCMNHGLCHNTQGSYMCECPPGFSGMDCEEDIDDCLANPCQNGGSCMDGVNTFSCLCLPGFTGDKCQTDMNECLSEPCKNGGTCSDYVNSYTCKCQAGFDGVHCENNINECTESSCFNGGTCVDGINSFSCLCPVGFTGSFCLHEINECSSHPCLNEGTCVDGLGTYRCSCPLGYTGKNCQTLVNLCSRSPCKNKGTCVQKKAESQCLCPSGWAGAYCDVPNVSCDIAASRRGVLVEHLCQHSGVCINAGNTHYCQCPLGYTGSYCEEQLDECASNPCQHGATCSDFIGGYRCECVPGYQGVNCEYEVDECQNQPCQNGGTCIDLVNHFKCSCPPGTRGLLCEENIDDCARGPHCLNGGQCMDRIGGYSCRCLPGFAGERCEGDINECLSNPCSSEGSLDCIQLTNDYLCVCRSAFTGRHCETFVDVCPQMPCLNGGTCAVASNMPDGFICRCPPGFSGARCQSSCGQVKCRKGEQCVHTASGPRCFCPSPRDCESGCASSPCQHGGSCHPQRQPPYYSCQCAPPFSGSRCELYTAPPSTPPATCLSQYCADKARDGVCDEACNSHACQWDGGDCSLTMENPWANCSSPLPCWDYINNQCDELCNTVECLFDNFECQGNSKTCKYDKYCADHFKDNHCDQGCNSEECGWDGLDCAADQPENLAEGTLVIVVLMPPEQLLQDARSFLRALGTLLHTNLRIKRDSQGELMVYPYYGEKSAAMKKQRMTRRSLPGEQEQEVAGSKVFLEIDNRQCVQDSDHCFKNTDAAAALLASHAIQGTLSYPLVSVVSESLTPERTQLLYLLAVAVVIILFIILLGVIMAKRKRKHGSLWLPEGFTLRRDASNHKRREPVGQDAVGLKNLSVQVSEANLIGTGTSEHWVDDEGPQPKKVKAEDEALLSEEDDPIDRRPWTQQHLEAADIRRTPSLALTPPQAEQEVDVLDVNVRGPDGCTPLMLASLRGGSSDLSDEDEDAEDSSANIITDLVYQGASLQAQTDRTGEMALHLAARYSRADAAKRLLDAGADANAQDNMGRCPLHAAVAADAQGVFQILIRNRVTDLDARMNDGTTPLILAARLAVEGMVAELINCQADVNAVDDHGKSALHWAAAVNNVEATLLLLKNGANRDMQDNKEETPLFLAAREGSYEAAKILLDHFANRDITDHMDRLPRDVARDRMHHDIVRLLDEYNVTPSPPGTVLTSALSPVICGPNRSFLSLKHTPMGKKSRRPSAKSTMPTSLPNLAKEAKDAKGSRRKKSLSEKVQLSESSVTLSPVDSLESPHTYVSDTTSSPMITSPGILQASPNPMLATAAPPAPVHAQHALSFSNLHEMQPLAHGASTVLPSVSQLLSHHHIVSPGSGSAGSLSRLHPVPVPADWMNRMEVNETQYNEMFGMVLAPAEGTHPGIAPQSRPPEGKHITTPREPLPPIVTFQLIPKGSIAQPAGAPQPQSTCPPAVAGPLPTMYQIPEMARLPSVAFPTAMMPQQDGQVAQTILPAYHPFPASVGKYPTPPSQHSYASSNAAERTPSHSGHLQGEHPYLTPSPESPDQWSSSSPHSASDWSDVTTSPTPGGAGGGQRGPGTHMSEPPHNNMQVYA
Pro-neuregulin-1, membrane-bound isoform (Homo sapiens), sequence (Q02297 whole entry, looked up, the tested form may be a part, canonical isoform): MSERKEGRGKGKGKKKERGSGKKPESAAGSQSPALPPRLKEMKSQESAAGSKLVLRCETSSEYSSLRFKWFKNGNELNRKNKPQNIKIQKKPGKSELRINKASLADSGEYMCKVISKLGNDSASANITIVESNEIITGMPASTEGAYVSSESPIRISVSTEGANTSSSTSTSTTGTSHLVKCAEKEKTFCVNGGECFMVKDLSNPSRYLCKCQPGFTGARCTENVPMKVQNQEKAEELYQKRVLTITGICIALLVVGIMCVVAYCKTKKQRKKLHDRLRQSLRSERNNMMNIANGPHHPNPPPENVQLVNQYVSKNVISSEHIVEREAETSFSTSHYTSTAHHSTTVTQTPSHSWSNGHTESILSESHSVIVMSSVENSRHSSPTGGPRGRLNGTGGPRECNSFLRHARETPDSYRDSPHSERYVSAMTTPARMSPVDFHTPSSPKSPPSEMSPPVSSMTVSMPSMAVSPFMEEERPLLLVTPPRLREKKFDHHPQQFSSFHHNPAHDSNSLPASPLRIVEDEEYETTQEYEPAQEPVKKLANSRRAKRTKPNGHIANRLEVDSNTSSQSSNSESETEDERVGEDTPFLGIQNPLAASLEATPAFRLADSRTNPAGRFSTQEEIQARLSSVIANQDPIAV

Regarding `C=CCOC(=O)[C@@H]1[C@H]2C(=O)O[C@H](c3ccccc3)[C@H](c3ccccc3)N2[C@H](c2ccc(OCCOC(=O)[C@H]3C[C@H]4C(=O)N[C@@H](CCCCN(C)C)C(=O)N4[C@H]3c3cccc(OCCO)c3)cc2)[C@@]12C(=O)Nc1ccccc12`, the composite z-score is 1.24 in assay [1]; 0.596 in [2]; 0.031 in assay [3]; -0.629 in assay [4]; -1.13 in assay [5]; 1.96 in assay [6]. Further, the composite z-score in assay [7] is 0.815; in assay [9] it was -0.651; in assay [10], -0.166. Also, in assay [8], the z-score is 1.02 (inactive).

In the case of `COC(=O)[C@@]1(Cc2ccccc2)[C@H]2c3cc(C(=O)N(C)C)n(Cc4nc5ccccc5[nH]4)c3C[C@H]2CN1C(=O)c1ccccc1`, the composite z-score in [1] was determined as 1.1; in [2] it was 1.08; in assay [3] it was 0.214; in assay [4], 0.572; in assay [5], 1.77; in assay [6], 2.12. Moreover, the figures for the composite z-score in [7], in assay [9] and in assay [10] were 1.33, 1.37 and -0.315, respectively. Besides, the z-score in [8] was -1.3 (inactive).

In the case of `CCCCC(=C=CC[C@@H](O)c1ccccc1OCCO)C[C@@H](O)c1ccccn1`, the composite z-score in assay [1] is 0.0106; in [2], 0.362; in assay [3], -0.102; in [4] it was 0.23; in assay [5] it was 0.418; in [6], 0.69. Also, the composite z-score in assay [7] is 0.327; in assay [9] it was -0.0288; in assay [10] it was -0.0645. Besides, the z-score in assay [8] was -1.14 (inactive).

Consider `C[C@@]1([C@@H](NS(=O)(=O)c2cccc3cccnc23)c2ccc(-c3ccccc3)cc2)C[C@H]1C1CCCCC1`, for which the composite z-score in assay [1] was 0.299; in assay [2] it was 0.0816; in assay [3], 0.163; in assay [4] it was -0.0733; in assay [5], 0.983; in assay [6], 0.609. Moreover, the composite z-score was 0.809 in [7], -0.244 in assay [9] and 0.0446 in assay [10]. For the same molecule, the z-score in assay [8] was -0.365 (inactive).

On to `CCCCCCCCCCC(O)C1C=CC2C(=O)N(C)C(=O)C2N1Nc1ccccc1` (stereo not given), for which the composite z-score in assay [1] is 0.889; in assay [2], 0.149; in [3], -0.229; in assay [4], -1.07; in [5], -0.932; in assay [6], 0.0962. In addition, the results for the composite z-score in [7], in [9] and in [10] were -0.101, -0.191 and -0.469, respectively. Moreover, the z-score in [8] is 0.767 (inactive).

Take `COc1ccc([Si](C)(C)[C@@H]2[C@@H](CC(=O)N(CCO)Cc3ccccc3)O[C@]3(C(=O)N(Cc4cccc(I)c4)c4ccccc43)[C@H]2C)cc1`: the composite z-score in assay [1] is 2.68; in assay [2], 1.17; in [3] it was -0.0422; in assay [4], 0.396; in assay [5], 0.779; in [6] it was 0.496. Moreover, the composite z-score in assay [7] is 1.13; in assay [9], 0.42; in assay [10], 0.572. Also, in [8], the z-score was -0.939 (inactive).

Take `CCOC(=O)C1=CCC(c2cccn2C(=O)OC(C)(C)C)N(S(=O)(=O)c2ccc(C)cc2)C1` (stereo not given): the composite z-score in assay [1] was 1.3; in assay [2], 0.42; in [3], 0.0267; in [4], 0.243; in assay [5], 0.884; in assay [6], 1.7. In addition, the composite z-score in assay [7] came out at 1.18; in assay [9], 0.67; in assay [10], 1.07. In addition, the z-score in assay [8] was -2.99 (inactive).

On to `CCN1C(=O)C2CC(=O)C3C(CN(S(=O)(=O)c4ccc(C)cc4)C3c3ccc(C)cc3)C2C1=O` (stereo not given), for which the composite z-score in [1] worked out at 0.584; in assay [2], 0.122; in assay [3] it was 0.0174; in [4], 0.183; in assay [5], 0.308; in [6] it was 1.61. Besides, the figures for the composite z-score in assay [7], in [9] and in assay [10] were 1.18, 0.292 and 0.0053, respectively. Besides, the z-score in assay [8] was -0.812 (inactive).

As for `O=C1O[C@H](c2ccccc2)[C@H](c2ccccc2)N2[C@H]1[C@@H](C(=O)O)[C@]1(C(=O)Nc3ccccc31)[C@H]2c1ccc(OCCO)cc1`, the composite z-score was -0.442 in assay [1]; -0.0349 in assay [2]; -0.0112 in assay [3]; 0.334 in assay [4]; 0.239 in assay [5]; 1.57 in assay [6]. Also, the composite z-score in assay [7] is 1.04; in assay [9], 0.215; in assay [10] it was 0.176. For the same molecule, the z-score in [8] is 0.248 (inactive).

With `CC1CC/C=C\[C@H]2OC34C=CCN(C(C)C)C(=O)[C@H]3N(C(C)CO)C(=O)[C@@H]4C2C(=O)O1` (stereo not given in full), the composite z-score in [1] was -0.213; in assay [2], 0.104; in [3] it was -0.129; in assay [4] it was -0.19; in assay [5], -0.0047; in assay [6], -0.43. The composite z-score was 0.238 in assay [7], -0.088 in assay [9] and -0.137 in assay [10]. In assay [8], the z-score is -0.658 (inactive).

In the case of `CCOC(=O)C[C@H]1[C@H](OC(=O)c2ccccc2-c2ccccc2)[C@@H](NC(=O)CC(C)C)c2cc(OCCCO)ccc2N1C(=O)c1ccccc1`, the composite z-score in assay [1] is -0.565; in assay [2], 0.115; in assay [3], -0.0632; in assay [4], 0.351; in assay [5], 0.527; in assay [6] it was 0.092. Moreover, the composite z-score in [7] is 0.606; in assay [9] it was 0.324; in [10], -0.137. Also, the z-score in assay [8] is 0.077 (inactive).

For the molecule `C=C(COC)C(=O)CC[C@@H](OC(=O)c1ccccc1-c1ccccc1C(=O)O)c1ccccc1OCCO`, the composite z-score in [1] was -0.167; in assay [2] it was 2.13; in [3] it was -0.0543; in [4], 1.27; in assay [5], 0.468; in assay [6] it was -0.189. Moreover, the composite z-score in assay [7] was 1.12; in assay [9], -0.168; in assay [10], -0.236. Also, in assay [8], the z-score was 0.896 (inactive).

As for `COc1ccc([Si](C)(C)[C@H]2[C@H](CC(=O)N3CCC[C@H]3CO)O[C@@]3(C(=O)N(Cc4cccc(N5CCCCC5=O)c4)c4ccccc43)[C@@H]2C)cc1`, the composite z-score in assay [1] was -0.381; in assay [2], 0.519; in assay [3], -0.126; in [4], 0.682; in [5], 0.757; in [6], 0.836. Moreover, the composite z-score in [7] was 1.14; in assay [9], 0.0346; in assay [10], -0.0296. Moreover, the z-score in [8] is -3.74 (inactive).

As to `C=CCNC(=O)[C@@H]1[C@H]2C(=O)O[C@H](c3ccccc3)[C@H](c3ccccc3)N2[C@H](c2ccc(OCCO)cc2)[C@@]12C(=O)Nc1ccc(C#CC3=CCCCC3)cc12`, the composite z-score is -0.607 in [1]; 0.308 in assay [2]; -0.0442 in assay [3]; 0.924 in assay [4]; 1.02 in assay [5]; 1.28 in assay [6]. The composite z-score in assay [7] is 1.29; in assay [9], 0.597; in [10], -0.186. In [8], the z-score is -0.138 (inactive).
